# Of roughly 7,900 targets only a part is listed; those with a hit were picked by preference. About 0.6% of all pairs of compound and target were hits. Values without a mark were called inactive.
# Compound: Cn1cc(-c2ccc3nnc(C(F)(F)c4ccc5ncccc5c4)n3n2)cn1
# Assay: log2 fold change, soluble protein after heating vs DMSO (PISA); higher = thermal stabilisation; K562 cells, 10 uM, 30 min; active = over 0.2 and 3.5 SD of the protein, either way, in both replicates (recomputed)
# In short: (§1)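 Soluble protein was defined as the supernatant after 21,000xg for 90 min. It came from K562 cells at 2×10^6 cells/mL given 10 μM compound for 30 min, heated in aliquots for 3 min across 48°C-58°C, pooled, and extracted in PBS with 0.5% NP-40 at 4°C, and was quantified by TMTpro 16plex LC-MS/MS with equalised channel sums. Thermal stability against control samples, from duplicates, is reported as log2 fold change.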
# Chain of UniProt Q5VWP2 (Q5VWP2 whole entry, looked up): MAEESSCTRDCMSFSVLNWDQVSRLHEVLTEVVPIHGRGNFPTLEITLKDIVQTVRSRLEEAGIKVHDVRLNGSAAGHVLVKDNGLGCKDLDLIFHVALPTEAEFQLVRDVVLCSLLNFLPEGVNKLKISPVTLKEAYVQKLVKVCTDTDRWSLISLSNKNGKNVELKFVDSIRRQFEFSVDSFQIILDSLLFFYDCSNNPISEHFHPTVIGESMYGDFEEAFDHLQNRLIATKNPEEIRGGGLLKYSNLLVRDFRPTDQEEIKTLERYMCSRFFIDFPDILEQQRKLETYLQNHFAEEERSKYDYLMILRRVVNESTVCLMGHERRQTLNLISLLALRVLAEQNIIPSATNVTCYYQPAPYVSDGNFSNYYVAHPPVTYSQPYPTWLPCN
# Chain of UniProt Q9H5Q4 (Q9H5Q4 whole entry, looked up): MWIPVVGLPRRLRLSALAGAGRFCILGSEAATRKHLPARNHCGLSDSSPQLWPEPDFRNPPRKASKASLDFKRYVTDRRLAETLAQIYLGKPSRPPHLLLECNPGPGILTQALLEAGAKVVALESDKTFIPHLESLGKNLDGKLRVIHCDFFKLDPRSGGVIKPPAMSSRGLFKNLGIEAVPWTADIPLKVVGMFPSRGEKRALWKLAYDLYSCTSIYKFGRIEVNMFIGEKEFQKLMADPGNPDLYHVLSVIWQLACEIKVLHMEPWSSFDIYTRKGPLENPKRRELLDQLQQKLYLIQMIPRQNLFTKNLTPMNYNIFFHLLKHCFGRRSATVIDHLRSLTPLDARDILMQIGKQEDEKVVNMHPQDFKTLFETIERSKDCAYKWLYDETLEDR
# Chain of UniProt Q9UMY4 (Q9UMY4 whole entry, looked up): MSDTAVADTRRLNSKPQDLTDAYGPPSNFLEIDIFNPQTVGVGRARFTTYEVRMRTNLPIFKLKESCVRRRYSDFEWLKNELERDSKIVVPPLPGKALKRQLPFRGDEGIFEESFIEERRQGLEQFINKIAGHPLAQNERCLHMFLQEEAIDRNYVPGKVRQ
# Chain of UniProt Q9NRS6 (Q9NRS6 whole entry, looked up): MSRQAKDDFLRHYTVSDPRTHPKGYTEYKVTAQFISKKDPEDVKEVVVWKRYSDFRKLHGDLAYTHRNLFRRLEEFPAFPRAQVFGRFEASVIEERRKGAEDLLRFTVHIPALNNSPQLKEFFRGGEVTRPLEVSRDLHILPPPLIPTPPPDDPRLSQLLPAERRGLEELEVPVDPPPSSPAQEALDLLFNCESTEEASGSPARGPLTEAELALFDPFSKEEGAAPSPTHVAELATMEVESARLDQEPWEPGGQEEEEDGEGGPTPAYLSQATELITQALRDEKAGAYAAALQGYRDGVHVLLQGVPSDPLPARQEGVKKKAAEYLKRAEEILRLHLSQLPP
# Chain of UniProt Q8N1S5 (Q8N1S5 whole entry, looked up): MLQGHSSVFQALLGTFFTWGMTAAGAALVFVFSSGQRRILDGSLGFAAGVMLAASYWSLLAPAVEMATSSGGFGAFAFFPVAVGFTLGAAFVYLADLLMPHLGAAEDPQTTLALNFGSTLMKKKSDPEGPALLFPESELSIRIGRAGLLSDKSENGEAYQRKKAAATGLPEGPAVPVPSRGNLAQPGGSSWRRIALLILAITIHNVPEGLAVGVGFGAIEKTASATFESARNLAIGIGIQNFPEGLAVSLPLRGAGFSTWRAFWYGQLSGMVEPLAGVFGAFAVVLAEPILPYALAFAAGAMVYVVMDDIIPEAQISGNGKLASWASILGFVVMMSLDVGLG
# Chain of UniProt Q14849 (Q14849 whole entry, looked up): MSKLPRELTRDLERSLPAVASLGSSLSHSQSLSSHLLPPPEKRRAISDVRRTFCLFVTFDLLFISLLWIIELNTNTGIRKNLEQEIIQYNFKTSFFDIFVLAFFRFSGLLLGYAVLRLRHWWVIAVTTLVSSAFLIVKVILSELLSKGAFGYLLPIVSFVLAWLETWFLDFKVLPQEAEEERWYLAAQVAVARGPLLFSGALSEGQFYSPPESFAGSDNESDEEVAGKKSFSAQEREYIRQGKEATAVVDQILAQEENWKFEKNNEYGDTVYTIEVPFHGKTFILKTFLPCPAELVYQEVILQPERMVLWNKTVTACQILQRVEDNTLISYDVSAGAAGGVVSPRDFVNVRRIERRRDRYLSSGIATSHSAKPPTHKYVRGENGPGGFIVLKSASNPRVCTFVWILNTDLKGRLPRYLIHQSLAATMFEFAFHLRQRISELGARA
# Chain of UniProt Q01085 (Q01085 whole entry, looked up): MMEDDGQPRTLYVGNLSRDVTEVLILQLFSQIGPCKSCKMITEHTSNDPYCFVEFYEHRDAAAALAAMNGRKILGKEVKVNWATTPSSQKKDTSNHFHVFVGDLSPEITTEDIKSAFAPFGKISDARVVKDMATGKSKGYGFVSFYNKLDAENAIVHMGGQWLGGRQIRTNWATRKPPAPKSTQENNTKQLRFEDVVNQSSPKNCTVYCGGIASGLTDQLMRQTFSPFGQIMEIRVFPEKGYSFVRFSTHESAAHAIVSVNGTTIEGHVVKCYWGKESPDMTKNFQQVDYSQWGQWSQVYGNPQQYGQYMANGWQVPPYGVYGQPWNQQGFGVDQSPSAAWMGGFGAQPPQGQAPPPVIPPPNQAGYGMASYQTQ
# Chain of UniProt Q9BWG4 (Q9BWG4 whole entry, looked up): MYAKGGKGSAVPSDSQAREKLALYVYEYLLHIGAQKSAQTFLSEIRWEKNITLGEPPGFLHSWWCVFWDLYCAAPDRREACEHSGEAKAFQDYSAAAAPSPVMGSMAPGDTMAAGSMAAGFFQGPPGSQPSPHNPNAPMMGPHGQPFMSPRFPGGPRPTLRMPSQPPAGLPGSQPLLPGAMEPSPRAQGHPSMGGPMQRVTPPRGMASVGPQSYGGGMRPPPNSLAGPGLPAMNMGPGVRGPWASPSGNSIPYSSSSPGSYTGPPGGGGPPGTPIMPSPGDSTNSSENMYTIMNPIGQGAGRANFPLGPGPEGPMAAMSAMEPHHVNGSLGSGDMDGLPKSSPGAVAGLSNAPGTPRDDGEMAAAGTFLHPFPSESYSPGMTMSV
# Chain of UniProt O43815 (O43815 whole entry, looked up): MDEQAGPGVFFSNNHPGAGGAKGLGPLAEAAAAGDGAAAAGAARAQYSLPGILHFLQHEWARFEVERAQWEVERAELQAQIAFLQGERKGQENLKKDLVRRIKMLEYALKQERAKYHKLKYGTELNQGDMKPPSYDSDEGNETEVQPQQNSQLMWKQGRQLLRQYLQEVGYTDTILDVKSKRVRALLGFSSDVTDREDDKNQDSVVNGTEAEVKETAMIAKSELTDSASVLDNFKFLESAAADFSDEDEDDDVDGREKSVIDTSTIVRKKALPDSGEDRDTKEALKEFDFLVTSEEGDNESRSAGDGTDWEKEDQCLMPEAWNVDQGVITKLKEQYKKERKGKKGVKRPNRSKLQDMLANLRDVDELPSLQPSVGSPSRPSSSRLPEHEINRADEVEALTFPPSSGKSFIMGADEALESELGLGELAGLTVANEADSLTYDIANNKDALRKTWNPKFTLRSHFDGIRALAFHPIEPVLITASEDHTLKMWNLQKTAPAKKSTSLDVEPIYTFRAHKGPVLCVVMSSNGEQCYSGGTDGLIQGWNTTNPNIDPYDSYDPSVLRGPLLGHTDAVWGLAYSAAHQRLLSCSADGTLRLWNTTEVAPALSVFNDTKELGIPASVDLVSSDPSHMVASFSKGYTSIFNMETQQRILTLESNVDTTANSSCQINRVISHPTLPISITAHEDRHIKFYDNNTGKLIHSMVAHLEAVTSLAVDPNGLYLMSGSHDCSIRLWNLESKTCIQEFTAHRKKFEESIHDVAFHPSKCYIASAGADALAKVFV
# Chain of UniProt Q8NEF9 (Q8NEF9 whole entry, looked up): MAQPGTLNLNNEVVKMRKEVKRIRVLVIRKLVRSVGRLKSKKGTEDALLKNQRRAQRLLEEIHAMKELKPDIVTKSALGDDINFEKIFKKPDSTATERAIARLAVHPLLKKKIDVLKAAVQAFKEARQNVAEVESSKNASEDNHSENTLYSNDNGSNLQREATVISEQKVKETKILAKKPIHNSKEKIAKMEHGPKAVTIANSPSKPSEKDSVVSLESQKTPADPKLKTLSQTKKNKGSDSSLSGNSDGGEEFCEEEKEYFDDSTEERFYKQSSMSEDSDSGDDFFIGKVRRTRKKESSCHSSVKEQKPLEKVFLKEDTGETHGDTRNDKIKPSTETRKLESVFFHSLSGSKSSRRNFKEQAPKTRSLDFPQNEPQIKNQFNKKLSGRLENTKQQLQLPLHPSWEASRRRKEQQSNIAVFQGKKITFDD
# Chain of UniProt Q96BZ9 (Q96BZ9 whole entry, looked up): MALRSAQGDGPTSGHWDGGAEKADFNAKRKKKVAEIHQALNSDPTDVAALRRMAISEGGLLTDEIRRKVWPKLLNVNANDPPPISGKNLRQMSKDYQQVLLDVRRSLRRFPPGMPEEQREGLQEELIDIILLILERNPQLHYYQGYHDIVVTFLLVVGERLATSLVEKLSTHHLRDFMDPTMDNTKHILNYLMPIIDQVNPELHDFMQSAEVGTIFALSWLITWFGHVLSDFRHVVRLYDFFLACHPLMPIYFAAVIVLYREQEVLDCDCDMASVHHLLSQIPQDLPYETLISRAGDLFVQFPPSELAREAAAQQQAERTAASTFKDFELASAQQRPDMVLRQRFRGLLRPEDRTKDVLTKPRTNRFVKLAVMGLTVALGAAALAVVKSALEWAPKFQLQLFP
# Chain of UniProt Q9Y5M8 (Q9Y5M8 whole entry, looked up): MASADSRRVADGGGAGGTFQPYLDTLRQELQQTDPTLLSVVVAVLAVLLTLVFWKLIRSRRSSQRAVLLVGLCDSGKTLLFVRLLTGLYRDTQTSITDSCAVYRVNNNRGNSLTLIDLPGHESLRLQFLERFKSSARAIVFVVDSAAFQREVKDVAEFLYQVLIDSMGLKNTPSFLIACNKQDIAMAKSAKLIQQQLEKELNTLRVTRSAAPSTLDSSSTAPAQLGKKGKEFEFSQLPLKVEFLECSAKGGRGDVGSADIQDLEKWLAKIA
# Chain of UniProt O00193 (O00193 whole entry, looked up): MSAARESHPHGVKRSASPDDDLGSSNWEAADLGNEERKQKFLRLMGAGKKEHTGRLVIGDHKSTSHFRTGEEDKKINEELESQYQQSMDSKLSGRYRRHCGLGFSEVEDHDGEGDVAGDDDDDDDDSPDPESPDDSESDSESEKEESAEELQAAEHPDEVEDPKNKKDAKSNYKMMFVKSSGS
row,Target,log2 fold change
1,STARD3 (UniProt Q14849),-0.018
2,SNX15 (UniProt Q9NRS6),0.086
3,TIAL1 isoform 2 (UniProt Q01085),-0.001
4,TENT5C (UniProt Q5VWP2),0.028
5,SLC39A11 (UniProt Q8N1S5),0.002
6,TFB2M (UniProt Q9H5Q4),-0.004
7,SSBP4 (UniProt Q9BWG4),0.033
8,SYNE1 (UniProt Q8NF91),-0.098
9,SRFBP1 (UniProt Q8NEF9),-0.044
10,STRN (UniProt O43815),-0.064
11,SYNE2 isoform 2 (UniProt Q8WXH0),0.027
12,SNX12 isoform 1 (UniProt Q9UMY4),0.008

# Compound: Cn1cncc1[C@@](N)(c1ccc(Cl)cc1)c1ccc2c(c1)c(-c1cccc(Cl)c1)cc(=O)n2C [tipifarnib]
# Assay: as above
# In short: as §1
row,Target,log2 fold change
1,SMAP (UniProt O00193),-0.042
2,TGFBR1 isoform 2 (UniProt P36897),0.017
3,SLC7A6OS (UniProt Q96CW6),0.06
4,TK1 (UniProt P04183),0
5,TACC2 (UniProt O95359),0.029
6,TEX30 (UniProt Q5JUR7),-0.18
7,TATDN2 (UniProt Q93075),0.074
8,STK11IP (UniProt Q8N1F8),0.034
9,SRXN1 (UniProt Q9BYN0),-0.149
10,SSRP1 (UniProt Q08945),0
11,TAF9 (UniProt Q16594),0.077
12,SP1 (UniProt P08047),0.01
13,SRPRB (UniProt Q9Y5M8),-0.123
14,SLC38A7 (UniProt Q9NVC3),0.056
15,SP100 isoform 4 (UniProt P23497),-0.087
16,TK1 (UniProt K7ERV3),0.03
17,SMARCA4 (UniProt P51532),0.197

row,Target,log2 fold change
1,TBC1D20 isoform 3 (UniProt Q96BZ9),-0.077
2,SRSF6 (UniProt Q13247),0.212
3,SRC isoform 2 (UniProt P12931),0.005
4,SMG1 (UniProt Q96Q15),-0.098
5,SRCAP (UniProt Q6ZRS2),0.083
6,SNRPB2 (UniProt P08579),0.084
7,STARD3 (UniProt Q14849),0.022
8,SNX15 (UniProt Q9NRS6),0.067
9,TIAL1 isoform 2 (UniProt Q01085),0.015
10,TENT5C (UniProt Q5VWP2),-0.02
11,SLC39A11 (UniProt Q8N1S5),0.048
12,TFB2M (UniProt Q9H5Q4),-0.132
13,SSBP4 (UniProt Q9BWG4),0.301
14,SRFBP1 (UniProt Q8NEF9),0.177
15,STRN (UniProt O43815),0
16,SYNE2 isoform 2 (UniProt Q8WXH0),-0.029
17,SNX12 isoform 1 (UniProt Q9UMY4),-0.015

# Compound: FC(F)(F)c1ccc(/C=C/c2nc(COc3ccc(CCCCn4ccnn4)cc3)co2)cc1 [mubritinib]
# Assay: as above
# In short: as §1
row,Target,log2 fold change
1,SMAP (UniProt O00193),0.038
2,TGFBR1 isoform 2 (UniProt P36897),-0.113
3,SLC7A6OS (UniProt Q96CW6),0.058
4,TK1 (UniProt P04183),0.056
5,TACC2 (UniProt O95359),-0.006
6,TEX30 (UniProt Q5JUR7),0.033
7,STK11IP (UniProt Q8N1F8),-0.071
8,SRXN1 (UniProt Q9BYN0),0.127
9,SSRP1 (UniProt Q08945),0.009
10,STK38L (UniProt Q9Y2H1),0.081
11,TAF9 (UniProt Q16594),-0.005
12,SP1 (UniProt P08047),-0.023
13,SRPRB (UniProt Q9Y5M8),0.134
14,SLC38A7 (UniProt Q9NVC3),-0.007
15,SP100 isoform 4 (UniProt P23497),0.043
16,TK1 (UniProt K7ERV3),0.037
17,SMARCA4 (UniProt P51532),0.101
18,SLC44A2 isoform 2 (UniProt Q8IWA5),0.045
19,TBC1D20 isoform 3 (UniProt Q96BZ9),0.129

row,Target,log2 fold change
1,SRSF6 (UniProt Q13247),-0.014
2,SPIRE1 (UniProt Q08AE8),0.098
3,SRC isoform 2 (UniProt P12931),0.031
4,SMG1 (UniProt Q96Q15),0.064
5,SRCAP (UniProt Q6ZRS2),0.05
6,SNRPB2 (UniProt P08579),0.045
7,STARD3 (UniProt Q14849),-0.067
8,SNX15 (UniProt Q9NRS6),-0.063
9,TIAL1 isoform 2 (UniProt Q01085),0.013
10,TENT5C (UniProt Q5VWP2),0.014
11,SLC39A11 (UniProt Q8N1S5),-0.005
12,TFB2M (UniProt Q9H5Q4),-0.039
13,SSBP4 (UniProt Q9BWG4),0.066
14,SYNE1 (UniProt Q8NF91),0.182
15,SRFBP1 (UniProt Q8NEF9),-0.129
16,STRN (UniProt O43815),0.021
17,SYNE2 isoform 2 (UniProt Q8WXH0),0.233
18,SNX12 isoform 1 (UniProt Q9UMY4),-0.009

# Source: the supplement of paper PMC10849652
